Screening results: PubChem, Broad Institute
ROS inducer – cancer cell ROS induction | U2OS ROS induction, H2DCF-DA fluorescence | ROS induction (% of piperlongumine), % at 10 µM | actives 2% (n = 46,000) | AID 624156; in the data active = ROS induction above about 79%, passing the limit was not always enough
Large screens that a line does not name were inactive. The entries come from a sample that favours hits as a whole.

C[C@H](CO)N1C[C@H](C)[C@H](CN(C)Cc2ccc(Cl)c(Cl)c2)Oc2ccc(NC(=O)Cc3cn(C)c4ccccc34)cc2C1=O	none
C[C@@H]1CN([C@H](C)CO)C(=O)c2cc(NC(=O)NC3CCCCC3)ccc2O[C@H]1CN(C)Cc1ccc(-c2ccccc2)cc1	none
C[C@H](CO)N1C[C@H](C)[C@@H](CN(C)CC2CCCCC2)Oc2c(NS(=O)(=O)c3cccs3)cccc2C1=O	none
c1ccc(C2(Cn3ccc4ccccc43)OCCO2)cc1	none
C[C@H]1CN([C@@H](C)CO)C(=O)c2cc(NC(=O)Cc3cn(C)c4ccccc34)ccc2O[C@H]1CN(C)Cc1ccc(-c2ccccc2)cc1	none
CCc1ccc(CCC(=O)Nc2ccc(Br)cc2)o1	none
NC(=O)C1(N2CCCCC2)CCN(CC(=O)Nc2ccc(F)cc2)CC1	none
C=C1C(=O)O[C@H]2[C@H]1[C@@H](OC(=O)/C(C)=C/C)C(OC(C)=O)/C(C(=O)OC)=C\CC[C@@]1(C)O[C@H]21 (some centres undefined)	none
COc1cc(O)c2c(=O)cc(-c3ccc(O)cc3)oc2c1	none
C[C@@H]1CN([C@@H](C)CO)C(=O)c2cccc(NC(=O)c3ccc(-c4nccs4)cc3)c2O[C@@H]1CN(C)S(=O)(=O)c1cccs1	none
CCc1ccc(NC(=O)CSc2nc3ccccc3c(=O)n2CCc2ccccc2)cc1	none
CC12CCC(CC(=O)c3ccccc3)(CC1)CC2	none
Cc1ccc(S(=O)(=O)N(C)CC(=O)Nc2ccncc2)cc1	none
C[C@H]1CN([C@@H](C)CO)C(=O)c2cccc(NC(=O)c3ccc(-c4nccs4)cc3)c2O[C@H]1CN(C)S(=O)(=O)c1cccs1	ROS inducer 83
Cc1cc(C)c(C#N)c(SCC(=O)C2CC2)n1	none
COc1cc([C@@H]2c3cc4c(cc3[C@H](O)[C@H]3COC(=O)[C@@H]23)OCO4)cc(OC)c1OC	none
C[C@@H]1CN([C@H](C)CO)C(=O)Cc2cc(NS(=O)(=O)c3cn(C)cn3)ccc2O[C@H]1CN(C)Cc1ccc(-c2ccccc2)cc1	none
CC1=NN(c2nc3ccccc3s2)C(O)(C(F)(F)F)C1 (centres undefined)	none
CC1(C)CC(=O)C2=C(C1)N(CCc1ccccc1)C(=O)C2(NC(=O)c1cccnc1)C(F)(F)F (centres undefined)	none
C[C@H]1CN([C@@H](C)CO)C(=O)Cc2cc(NS(=O)(=O)c3cn(C)cn3)ccc2O[C@@H]1CN(C)Cc1ccncc1	ROS inducer 79.4
C[C@@H]1CN([C@H](C)CO)C(=O)c2cccc(NC(=O)CCCCCC(=O)Nc3ccccc3N)c2O[C@@H]1CN(C)CC1CC1	none
CC(=O)Nc1ccccc1-c1nc2ccccc2nc1OCC(=O)c1ccc(Br)cc1	none
COc1ccc(/C=C/C(=O)CC(=O)/C=C/c2cccc(O)c2OC)cc1O	ROS inducer 98.2
CCc1ccc2ncc(S(=O)(=O)c3ccccc3)c(N3CCCC3)c2c1	none
CCOC(=O)c1ccc(S(=O)(=O)N(C)C)cc1	none
Cn1cc(S(=O)(=O)Nc2ccccc2N2CCOCC2)c(C(F)(F)F)n1	none
O=C(CSc1n[nH]c(-c2cccc([N+](=O)[O-])c2)n1)Nc1cccc(C(F)(F)F)c1	none
C[C@H](CO)N1C[C@H](C)[C@H](CN(C)Cc2ccc(Oc3ccccc3)cc2)Oc2ccc(NS(=O)(=O)c3cn(C)cn3)cc2CC1=O	none
Cc1ccc(-c2nnc(SCC(=O)Nc3ccccc3Cl)n2C)c(Cl)c1	none
C[C@H]1CN([C@@H](C)CO)C(=O)Cc2cc(NC(=O)Cc3ccccc3)ccc2O[C@@H]1CN(C)CC1CCCCC1	ROS inducer 107.8
C[C@H]1CN([C@@H](C)CO)C(=O)Cc2cc(NC(=O)Nc3ccc4c(c3)OCO4)ccc2O[C@@H]1CN(C)C(=O)Nc1ccc(F)cc1	none
C[C@H]1CN([C@@H](C)CO)C(=O)Cc2cc(NS(=O)(=O)c3cn(C)cn3)ccc2O[C@H]1CN(C)Cc1ccc(-c2ccccc2)cc1	ROS inducer 94.6
CC(C)(C)c1ccc(OCC(=O)Nc2ccc(C(=O)Nc3ccccc3C(=O)O)cc2)cc1	none
CCCCn1c(CCCNC(=O)C(C)C)nc2ccccc21	none
C[C@H]1CN([C@@H](C)CO)C(=O)CCCn2nncc2CO[C@H]1CN(C)C(=O)CCC(F)(F)F	none
CC(C)CCNC(=O)c1cnn2c(C(F)(F)F)cc(-c3ccco3)nc12	ROS inducer 119.1
Cc1ccc(S(=O)(=O)Nc2ccc3c(c2)CC(=O)N([C@H](C)CO)C[C@H](C)[C@H](CN(C)S(=O)(=O)c2ccccc2)O3)cc1	none
Cc1ccc(S(=O)(=O)N(C)C[C@@H]2Oc3ccc(NS(=O)(=O)c4cccs4)cc3CC(=O)N([C@H](C)CO)C[C@@H]2C)cc1	none
CC1NC(=O)C(C#N)=C(SCc2ccccc2)S1 (centres undefined)	ROS inducer 93.3
C[C@H](CO)N1C[C@H](C)[C@H](CN(C)C(=O)NC2CCCCC2)Oc2c(NS(=O)(=O)c3cccs3)cccc2C1=O	none
C[C@@H]1CCCCO[C@@H](CN(C)C(=O)C2CCCCC2)[C@@H](C)CN([C@H](C)CO)C(=O)c2cc(NC(=O)Nc3cccc4ccccc34)ccc2O1	ROS inducer 102.0
C[C@H]1CN([C@@H](C)CO)C(=O)c2cccc(NC(=O)CCCCCC(=O)Nc3ccccc3N)c2O[C@H]1CN(C)CC1CCCCC1	none
O=C(Nc1cccc(F)c1)C1CCN(c2ncnc3c2sc2cccc(F)c23)CC1	ROS inducer 111
C=C1C(=O)O[C@H]2[C@H]1C[C@H](OC(=O)/C(C)=C\C)/C(C)=C\CC[C@@]1(C)O[C@@H]21	ROS inducer 139
C[C@@H]1CN([C@@H](C)CO)C(=O)c2cc(NC(=O)Cc3ccccc3)ccc2O[C@@H]1CN(C)C(=O)Nc1ccccc1	none
CC(C)(C)C1CCC2(CC1)C(C#N)C2(C#N)C(=O)c1ccccc1 (centres undefined)	ROS inducer 159.4
COC(=O)CCCCCCC(=O)N/N=C/c1cc(OC)c(OC)cc1Br	none
C[C@@H]1CN([C@H](C)CO)C(=O)Cc2cc(NC(=O)Nc3ccc(C(F)(F)F)cc3)ccc2O[C@@H]1CN(C)S(=O)(=O)c1cccs1	none
CCn1c(SCC(=O)Nc2cccc(OC)c2)nnc1-c1cccc(C)c1	none
C[C@@H]1CN([C@H](C)CO)C(=O)c2cc(NC(=O)C3CCCCC3)ccc2O[C@H]1CN(C)S(=O)(=O)c1ccc(F)cc1	none
CC1(C)CC(=O)C2=C(C1)N(Cc1ccc(F)cc1)C(=O)C2(NC(=O)c1cccnc1)C(F)(F)F (centres undefined)	none
COc1ccc(CC(=O)Nc2cccc(C(=O)O)c2)cc1OC	none
Cc1cc(C)n(-c2ncnc3sc4c(c23)CC(C)CC4)n1 (centres undefined)	none
COc1ccc(NC(=O)Nc2ccc3c(c2)C(=O)N([C@H](C)CO)C[C@H](C)[C@@H](CN(C)C(=O)C2CCCCC2)OCCCC[C@@H](C)O3)cc1	ROS inducer 114.2
O=c1n(CCCN2CCN(c3cccc(Cl)c3)CC2)nc2ccccn12	none
COc1ccc(/C=C2\CCc3ccccc3C2=O)cc1CN1CCOCC1	none
